Screens as filed in PubChem BioAssay.
tim23-1 inh: growth inhibitors of tim23-1 mutant yeast, primary screen, luminescence, uHTS | S. cerevisiae tim23-1 growth, BacTiter-Glo luminescence, 24 h | inhibition, % at 20 µM | 330,000 compounds, 1.3% hits | AID 463212, 2010;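 active = growth inhibition of the mutant yeast at or above 50%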;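 note: temperature-sensitive mutant grown at 25 °C; plate controls were DMSO-treated mutant yeast for no effect and medium wells lacking yeast for full effect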
PfHsp90 set2: growth inhibition of PfHsp90-expressing yeast, primary screen, antimalarial PfHsp90 inhibitor project, S. cerevisiae, BacTiter-Glo luminescence, single point, set 2. BacTiter-Glo ATP, 48 h; yeast lacking PDR1 and PDR3 efflux regulators. inhibition, % at 9.4 µM. 310,000 compounds, 0.32% hits. AID 504621, 2011;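 active = every replicate shows inhibition above about 80%, whatever the replicate mean, limit read from the data; inconclusive = mean inhibition reaches the set limit but some replicate falls short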;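 note: 0% = DMSO neutral controls and 100% = 20 µM radicicol positive controls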
TIM10 inh: growth inhibitors of isogenic TIM10 control yeast, primary screen, counter-screen for tim10-1 yeast inhibitor project, luminescence, uHTS; S. cerevisiae TIM10 strain growth, BacTiter-Glo luminescence, 24 h; inhibition, % at 10 µM; 330,000 compounds, 1.4% hits; AID 463195, 2010;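 active = inhibition of 40% or more at the single tested concentration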;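 note: wild-type TIM10 isogenic control strain grown at permissive 25 °C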
tim10-1 inh: growth inhibitors of tim10-1 mutant yeast, primary screen, luminescence, uHTS. S. cerevisiae tim10-1 ts strain growth, BacTiter-Glo, 24 h. inhibition, % at 20 µM. 330,000 compounds, 2.2% hits;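 active = inhibition of at least 40%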;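 note: mutant grown at 25 °C; 0% = DMSO wells with yeast and 100% = wells holding no yeast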
SKKanGAS inh: S. pyogenes SKKanGAS growth inhibitors in kanamycin, primary screen, streptokinase expression inhibitor project, SKKanGAS strain, BacTiter-Glo luminescence. 6 h. inhibition, % at 7.5 µM. 300,000 compounds, 1.3% hits;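 active = mean replicate score, as percent of positive control median, at least 50; inconclusive = mean below 50 but one replicate at or above 50; inactive = mean and every replicate below 50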;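 note: strain carries kanamycin resistance gene driven by streptokinase promoter and grows in 40 µg/ml kanamycin; loss of luminescence reflects streptokinase promoter inhibition or plain growth inhibition; 0% = median of DMSO wells and 100% = positive control at its reference dose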
Calb FLC: C. albicans growth inhibition with fluconazole, primary screen, CaCi-2 strain, Alamar Blue fluorescence; 300,000 compounds, 0.57% hits; AID 1979, 2009; C. albicans CaCi-2 (fluconazole-resistant clinical isolate) + fluconazole, 48 h; growth inhibition, % (test concentration not listed);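 active = growth inhibition above about 58% in most replicates, limit read from the data, passing the limit was not always enough; inconclusive = exactly half the replicates above a set limit; inactive = most replicates below a set limit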;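 note: all wells also contain fluconazole at 8 µg/ml as a sub-toxic cotreatment; 0% = median of DMSO wells and 100% = median of geldanamycin control wells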
An asterisk follows results filed as active; ? = inconclusive; · = no result shown. This is a sample that favours compounds with a hit; in the whole collection about 4.7% have one here.

SMILES	tim23-1 inh	PfHsp90 set2	TIM10 inh	tim10-1 inh	SKKanGAS inh	Calb FLC
O=C(O)CC1S/C(=N/N=C/C2CC=CCC2)NC1=O (stereo unspecified)	11	-14	-24	3	-1	-4
COc1c(Br)cc(Br)cc1/C=N/NC(=O)c1cccnc1	41	11	1	34	-2	-4
Cc1nc(-c2ccccc2)cc(-c2ccccc2)n1	16	-23	15	17	-6	-2
O=C(NNc1c2ccccc2nc2ccccc12)c1ccc(Cl)cc1	12	-49	17	26	0	35
CCOC(=O)C1CCCN(C(=O)c2sc3nc(-c4ccccc4)cn3c2C)C1 (stereo unspecified)	30	12	22	7	2	29
c1ccc(-c2csc(-n3cccn3)n2)cc1	12	-3	11	14	-9	-38
COc1ccc(/C=C2\CC/C(=C\c3ccc(OC)c(OC)c3)C2=O)cc1OC	31	-3	29	19	6	-13
C/C(=N\NC(=O)c1ccc(C)cc1C)c1ccc2c(c1)OCO2	15	-10	-7	0	4	9
Cc1ccc2[nH]cc(C(=O)CN3CCN(C)CC3)c2c1	-2	11	-12	-2	-3	-4
COc1cc(/C=C2\S/C(=N/S(=O)(=O)c3ccccc3)NC2=O)c([N+](=O)[O-])cc1OC	12	-35	21	9	68*	11
Cc1cc2oc3ccc(NCCCn4ccnc4)cc3c(=O)c2cc1C	8	1	-4	35	-4	86*
Cc1nn(CCc2nn[nH]n2)c2nc(-c3ccc(C4CCCCC4)cc3)cc(C(F)(F)F)c12	9	·	6	30	104*	-4
CC1=CC(C)(C)N(C(=O)c2ccccc2)c2ccccc21	25	-20	16	29	11	-18
CCCOC(=O)c1ccc(Oc2cn[nH]c2-c2ccc(O)cc2O)cc1	-15	8	19	20	76*	9
Cc1nc(SCc2cccnc2)[nH]c(=O)c1C	-4	-6	2	-8	-4	2
CSc1nc(Oc2ccc3ccccc3c2)c2sccc2n1	8	4	-3	7	54*	5
Clc1cccc2c1Sc1ccccc1CC2N1CCNCC1 (stereo unspecified)	-45	36	33	32	-3	·
Cc1c(C(=O)NNC(=S)NCc2ccc(Cl)cc2)oc2ccccc12	8	-56	-1	23	82*	4
COc1ccc(OC)c(NC(=O)C(=O)NNC(=O)COc2ccc(Br)cc2C)c1	-7	-12	2	1	121*	13
CC(C)=CCc1c(-c2ccc(O)cc2O)oc2c3c(cc(O)c2c1=O)OC(C)(C)C=C3	39	·	16	26	108*	17
COC(=O)/C(=N\Nc1ccc(Cl)cc1)Sc1nnc(-c2ccc(OC)cc2)n1C	8	12	9	7	6	84*
Cc1ccccc1NC1=C/C(=N\S(=O)(=O)c2ccc(C(=O)O)cc2)c2ccccc2C1=O	48	-18	21	27	95*	32
CC1CCN(c2ccccc2NC(=O)c2ccc([N+](=O)[O-])o2)CC1	-13	-10	-6	16	-9	2
Cc1nc(N2CCC(C)CC2)c2c(C)c(C(=O)Nc3ccc(C(F)(F)F)cc3)sc2n1	27	3	-3	30	75*	5
Oc1[nH]c2ccc(Br)cc2c1N=NC(=S)NCC1CCCO1 (stereo unspecified)	21	4	23	30	81*	31
SMILES	tim23-1 inh	PfHsp90 set2	TIM10 inh	tim10-1 inh	SKKanGAS inh	Calb FLC
CCC(=O)N1N=C(c2c(O)n(C)c(=O)n(C)c2=O)CC1c1ccccc1 (stereo unspecified)	15	-16	4	-11	75*	-7
O=C(CN1c2ccccc2Sc2ccccc21)NNC(=O)Nc1ccc(Cl)cc1	-1	-22	23	8	37	-1
Fc1ccc(N2CCN(Cc3cn[nH]c3-c3ccccc3)CC2)cc1	2	31	9	12	52*	-1
CN(C)c1ccc(C2C=C(c3ccc(Cl)cc3OC(F)F)Nc3ncnn32)cc1 (stereo unspecified)	40	-4	26	31	87*	-17
CCOC(=O)c1c(C)[nH]c(C(=O)N/N=C/c2cc([N+](=O)[O-])ccc2O)c1C	22	7	26	21	80*	2
COc1cc(CNC23CC4CC(CC(C4)C2)C3)ccc1OCc1ccccc1	3	0	-4	20	-3	-9
COc1ccc(CN2CCC(=O)N([C@H](CO)c3ccccc3)CC2)cc1	-6	2	-4	-9	2	-23
CC1(C)Cc2nc3sc4c(=O)n(Cc5ccccc5)cnc4c3cc2CS1	23	2	20	26	-12	-5
Cc1cccc(/C=C/C(=O)c2cc(Br)ccc(=O)c2O)c1	0	72	1	1	90*	100*
C/C(=N\NC(N)=S)c1ccc(-n2ccnc2)cc1	15	-17	-4	10	5	-2
O=C(/C=C/c1ccccc1)N1CCOCC1	2	-18	4	-4	-12	3
COc1ccc(OC)c(NC(=O)c2c3c(nc4ccccc24)CCC3)c1	18	-15	16	22	5	66*
Oc1ccc2ccccc2c1/C=N/n1cnnc1	11	·	5	5	-1	6
O=C(Nc1cccc(-c2csc(Nc3cccc(C(F)(F)F)c3)n2)c1)c1cc([N+](=O)[O-])cc(C(F)(F)F)c1	4	6	10	12	77*	-4
CC(OC(=O)CN(C)S(=O)(=O)c1ccc(Cl)cc1)C(=O)Nc1ncc(Cl)cc1Cl (stereo unspecified)	20	-23	13	28	5	-3
COc1ccccc1P(=O)(Cc1ccccc1)c1ccccc1 (stereo unspecified)	8	-7	12	10	2	4
Cc1nnc(SCC2=C(C(=O)O)N3C(=O)C(NC(=O)C(C)n4nc(C(F)(F)F)cc4C)C3SC2)s1 (stereo unspecified)	12	3	2	9	103*	10
Cc1ccc2nsnc2c1NC(=O)c1ccc([N+](=O)[O-])o1	28	-20	19	28	5	4
O=C(N/N=C/c1cc(Cl)ccc1O)c1ccncc1	41	-1	2	1	99*	-42
O=C(O)C1C2C=CC(C2)C1C(=O)Nc1ccc2c(c1)OCCO2 (stereo unspecified)	-2	·	4	8	4	-7
COc1ccc(S(=O)(=O)N2CCN(C(=O)N3CCOCC3)C2C)cc1 (stereo unspecified)	1	6	5	7	1	-3
O=C(/C=C/c1ccccc1)CCN1CCOCC1	·	107*	·	·	·	·
COc1ccccc1OCC(=O)NNC(=S)NC(=O)c1ccco1	-3	-15	9	17	60*	-2
Cc1cc(C)cc(OCC(=O)O/N=C(\N)c2cccnc2)c1	·	·	·	·	-2	5
